Results on 17 compounds are retold here after ChEMBL document CHEMBL1961873, “Compounds: GSK PKIS; Assays: Nanosyn kinase panel” (2012).

In assay [1] the target is Tyrosine-protein kinase receptor UFO (Homo sapiens) (UniProt P30530). The note with it: at 1 µM.
Assay [2] has as its target Tyrosine-protein kinase Blk (Homo sapiens) (UniProt P51451). The note with it: at 0.1 µM.
Assay [3] shares this target. The note with it: at 1 µM.
Assay [4] addresses T1, Cytoplasmic tyrosine-protein kinase BMX (Homo sapiens) (UniProt P51813).
T1 sequence (whole entry): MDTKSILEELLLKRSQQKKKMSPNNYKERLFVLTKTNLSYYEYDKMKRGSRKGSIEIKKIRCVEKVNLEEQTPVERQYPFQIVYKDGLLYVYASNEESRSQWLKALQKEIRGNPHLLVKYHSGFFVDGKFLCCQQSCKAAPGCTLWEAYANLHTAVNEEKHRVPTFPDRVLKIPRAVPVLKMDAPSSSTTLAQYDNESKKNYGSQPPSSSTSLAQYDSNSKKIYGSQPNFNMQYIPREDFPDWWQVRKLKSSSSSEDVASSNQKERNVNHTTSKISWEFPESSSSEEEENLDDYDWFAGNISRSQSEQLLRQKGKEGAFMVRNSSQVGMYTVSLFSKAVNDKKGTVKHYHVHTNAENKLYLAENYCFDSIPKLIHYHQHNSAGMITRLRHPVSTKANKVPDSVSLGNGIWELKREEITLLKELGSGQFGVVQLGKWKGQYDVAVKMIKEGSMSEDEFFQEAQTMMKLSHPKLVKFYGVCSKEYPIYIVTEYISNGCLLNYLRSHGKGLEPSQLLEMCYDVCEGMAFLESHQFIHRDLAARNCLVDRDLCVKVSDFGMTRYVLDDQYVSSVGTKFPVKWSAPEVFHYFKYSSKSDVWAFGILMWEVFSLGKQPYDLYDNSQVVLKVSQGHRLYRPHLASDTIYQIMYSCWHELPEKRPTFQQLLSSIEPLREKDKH
Particulars: at 0.1 µM.

The target of assay [5] is T1, Cytoplasmic tyrosine-protein kinase BMX (Homo sapiens). The note with it: at 1 µM.
The target of assay [6] is Protein-tyrosine kinase 6 (Homo sapiens) (UniProt Q13882). The note with it: at 0.1 µM.
Protein-tyrosine kinase 6 (Homo sapiens), sequence (Q13882 whole entry, looked up): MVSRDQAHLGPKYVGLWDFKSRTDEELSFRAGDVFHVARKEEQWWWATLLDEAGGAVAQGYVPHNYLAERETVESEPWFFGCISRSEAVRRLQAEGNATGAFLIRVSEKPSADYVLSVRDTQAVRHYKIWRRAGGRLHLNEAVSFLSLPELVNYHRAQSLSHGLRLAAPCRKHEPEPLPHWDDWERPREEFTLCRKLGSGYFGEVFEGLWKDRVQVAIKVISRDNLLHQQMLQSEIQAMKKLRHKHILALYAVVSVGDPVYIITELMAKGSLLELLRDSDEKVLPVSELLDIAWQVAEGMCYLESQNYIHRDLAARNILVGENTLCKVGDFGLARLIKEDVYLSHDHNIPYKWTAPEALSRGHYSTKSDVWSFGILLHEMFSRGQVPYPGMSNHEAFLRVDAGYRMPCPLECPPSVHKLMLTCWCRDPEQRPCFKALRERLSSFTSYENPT
Assay [7] has the same target. Particulars: at 1 µM.
Assay [8] has as its target Tyrosine-protein kinase BTK (Homo sapiens) (UniProt Q06187). Particulars: at 0.1 µM.
Assay [9] shares this target. Particulars: at 1 µM.
Assay [10] addresses Tyrosine-protein kinase CSK (Homo sapiens) (UniProt P41240). The note with it: at 0.1 µM.

Tyrosine-protein kinase receptor UFO (Homo sapiens), sequence (P30530 whole entry): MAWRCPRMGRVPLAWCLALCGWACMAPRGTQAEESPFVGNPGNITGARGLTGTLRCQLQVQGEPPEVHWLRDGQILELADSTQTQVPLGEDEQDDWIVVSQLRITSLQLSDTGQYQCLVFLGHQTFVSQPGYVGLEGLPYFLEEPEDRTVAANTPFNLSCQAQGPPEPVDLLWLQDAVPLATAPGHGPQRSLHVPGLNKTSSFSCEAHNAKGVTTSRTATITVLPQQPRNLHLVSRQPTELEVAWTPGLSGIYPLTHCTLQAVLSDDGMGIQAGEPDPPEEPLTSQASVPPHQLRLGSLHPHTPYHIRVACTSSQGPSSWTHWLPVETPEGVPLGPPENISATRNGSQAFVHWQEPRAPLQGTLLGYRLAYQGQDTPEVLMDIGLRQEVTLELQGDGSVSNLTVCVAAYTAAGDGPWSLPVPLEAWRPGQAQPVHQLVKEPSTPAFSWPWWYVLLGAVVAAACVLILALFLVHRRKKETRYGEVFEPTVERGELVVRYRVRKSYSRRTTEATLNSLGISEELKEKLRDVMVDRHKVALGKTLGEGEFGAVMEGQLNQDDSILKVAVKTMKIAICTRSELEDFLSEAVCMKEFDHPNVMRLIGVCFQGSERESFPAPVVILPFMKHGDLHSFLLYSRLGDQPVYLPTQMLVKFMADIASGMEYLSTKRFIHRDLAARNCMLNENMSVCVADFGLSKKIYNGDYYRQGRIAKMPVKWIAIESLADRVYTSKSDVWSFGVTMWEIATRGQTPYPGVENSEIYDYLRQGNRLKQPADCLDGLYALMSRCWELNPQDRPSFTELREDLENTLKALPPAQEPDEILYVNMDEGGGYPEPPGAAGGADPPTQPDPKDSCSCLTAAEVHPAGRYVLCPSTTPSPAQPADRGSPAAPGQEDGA
Tyrosine-protein kinase CSK (Homo sapiens), sequence (P41240 2-450 limits assumed): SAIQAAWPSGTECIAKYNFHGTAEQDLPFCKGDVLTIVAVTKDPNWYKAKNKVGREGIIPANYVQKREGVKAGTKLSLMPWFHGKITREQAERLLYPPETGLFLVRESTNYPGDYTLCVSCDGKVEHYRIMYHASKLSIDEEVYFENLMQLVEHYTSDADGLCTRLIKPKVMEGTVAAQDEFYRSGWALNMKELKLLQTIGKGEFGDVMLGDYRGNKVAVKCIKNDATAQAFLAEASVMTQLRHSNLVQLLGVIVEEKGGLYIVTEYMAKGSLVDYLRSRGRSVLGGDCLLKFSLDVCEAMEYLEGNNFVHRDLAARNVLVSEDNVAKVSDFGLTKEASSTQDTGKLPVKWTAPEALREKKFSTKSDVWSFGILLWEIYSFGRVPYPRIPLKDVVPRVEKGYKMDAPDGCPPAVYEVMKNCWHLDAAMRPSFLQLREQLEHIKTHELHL
Tyrosine-protein kinase Blk (Homo sapiens), sequence (P51451 2-505 limits assumed): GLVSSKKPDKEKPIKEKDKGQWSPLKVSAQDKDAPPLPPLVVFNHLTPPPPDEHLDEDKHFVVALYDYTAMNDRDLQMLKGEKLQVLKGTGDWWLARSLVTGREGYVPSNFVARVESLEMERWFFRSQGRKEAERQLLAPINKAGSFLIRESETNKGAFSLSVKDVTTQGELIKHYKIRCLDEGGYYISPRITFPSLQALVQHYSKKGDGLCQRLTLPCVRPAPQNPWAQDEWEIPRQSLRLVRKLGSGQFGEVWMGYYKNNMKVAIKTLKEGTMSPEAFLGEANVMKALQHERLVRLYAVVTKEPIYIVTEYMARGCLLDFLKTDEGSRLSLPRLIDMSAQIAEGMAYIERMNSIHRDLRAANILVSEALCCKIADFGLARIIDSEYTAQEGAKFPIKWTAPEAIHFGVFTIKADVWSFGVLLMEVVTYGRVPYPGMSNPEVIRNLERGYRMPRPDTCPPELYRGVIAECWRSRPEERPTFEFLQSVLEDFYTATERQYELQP
Tyrosine-protein kinase BTK (Homo sapiens), sequence (Q06187 whole entry): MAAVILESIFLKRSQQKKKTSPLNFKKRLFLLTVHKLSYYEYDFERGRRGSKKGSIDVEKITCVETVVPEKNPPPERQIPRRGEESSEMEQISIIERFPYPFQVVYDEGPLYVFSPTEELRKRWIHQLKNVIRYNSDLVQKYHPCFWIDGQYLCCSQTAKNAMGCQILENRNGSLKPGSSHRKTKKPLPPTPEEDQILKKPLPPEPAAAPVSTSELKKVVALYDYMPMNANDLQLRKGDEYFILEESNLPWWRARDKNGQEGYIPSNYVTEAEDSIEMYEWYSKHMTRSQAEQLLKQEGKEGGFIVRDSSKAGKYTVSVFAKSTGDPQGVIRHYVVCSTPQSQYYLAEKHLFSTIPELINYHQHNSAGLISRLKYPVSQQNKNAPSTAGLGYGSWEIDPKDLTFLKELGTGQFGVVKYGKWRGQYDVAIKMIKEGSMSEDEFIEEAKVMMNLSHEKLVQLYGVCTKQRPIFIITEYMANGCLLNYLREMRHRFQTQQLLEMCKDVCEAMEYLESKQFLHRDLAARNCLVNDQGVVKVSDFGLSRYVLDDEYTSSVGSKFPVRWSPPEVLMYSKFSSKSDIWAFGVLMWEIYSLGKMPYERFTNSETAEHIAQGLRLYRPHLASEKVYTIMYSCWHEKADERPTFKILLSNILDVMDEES

What is called inhibition is the drop in the measured response relative to a control, in per cent. As for `CCCN1CCC(c2ccc(Nc3nc(Nc4cc(F)ccc4C(N)=O)c4cc[nH]c4n3)c(OC)c2)CC1`, the inhibition in assay [1] was determined as 66%; in assay [2], 3.5%; in [3] it was 8.52%; in assay [4] it was 3.68%; in assay [5], 6.36%; in [6], 13.5%. Also, the inhibition in [7] was 64.8%; in [8] it was -1.53%; in assay [9], -1.71%; in assay [10], 1.38%.

As for `COc1cccc(-c2c[nH]c3c(N/N=C/c4ccncc4)ncnc23)c1`, the inhibition amounted to 3.21% in assay [1]; 7.63% in assay [2]; 57.9% in assay [3]; 8.13% in [4]; 45.1% in assay [5]; 2.51% in [6]. Further, the inhibition in [7] came out at 4.81%; in assay [8], 0.88%; in assay [9], 2.48%; in assay [10] it was 4.78%.

With `COC(=O)c1sc(-n2cnc3cc(OC)c(OC)cc32)cc1OCc1ccccc1C(F)(F)F`, the inhibition was -2.03% in [1]; 3.54% in assay [2]; 22.4% in assay [3]; 3.04% in [4]; 6.66% in [5]; 2.66% in assay [6]. The inhibition in [7] is 4.35%; in [8], -0.65%; in assay [9] it was 1.6%; in assay [10], 1.76%.

With `COC(=O)Nc1nc2ccc(S(=O)(=O)c3ccc(NC(=O)Nc4cc(C(F)(F)F)ccc4F)cc3)cc2[nH]1`, the inhibition in assay [1] was -1.71%; in [2] it was 1.71%; in assay [3], 3.18%; in [4], 6.6%; in assay [5], 5.12%; in assay [6], 2.94%. Besides, the inhibition in assay [7] stood at 2.51%; in assay [8] it was 1.86%; in [9], 0.94%; in assay [10], 2.8%.

In the case of `[O-][S+]1CCN(Cc2ccc(-c3ccc4ncnc(Nc5ccc(OCc6cccc(F)c6)c(Cl)c5)c4c3)o2)CC1`, the inhibition in [1] was -4.13%; in [2], 1.74%; in assay [3], 7.66%; in assay [4], 7.13%; in assay [5], 7.73%; in assay [6], 4.81%. The inhibition is 7.3% in [7], -0.42% in [8], 0.99% in [9] and 6.74% in assay [10].

For `Cc1ccc(O)cc1Nc1ccnc2cc(-c3ccccn3)ccc12`, the inhibition in assay [1] was -6.05%; in [2] it was 12.5%; in assay [3] it was 61.8%; in [4], 19.8%; in [5], 69.2%; in [6] it was 52.5%. Moreover, the inhibition stood at 96.9% in [7], 4.79% in [8], 34.5% in assay [9] and 14.5% in [10].

Turning to `CN(C)CCOc1ccc(-c2nc(-c3ccncc3)c(-c3ccc4c(c3)CC/C4=N\O)[nH]2)cc1`, the inhibition in [1] was -4.92%; in assay [2] it was 2.07%; in [3] it was 6.18%; in assay [4], 2.12%; in [5], 3.36%; in assay [6] it was 4.89%. In addition, the inhibition came to 12.4% in assay [7], 0.76% in assay [8], 1.19% in assay [9] and 6.25% in assay [10].

As for `COc1ccc(-c2oc3ncnc(N)c3c2-c2ccc(NC(=O)Nc3cc(C(F)(F)F)ccc3F)cc2)cc1`, the inhibition in [1] is 82.1%; in assay [2] it was 5.14%; in [3], 41.2%; in [4] it was 8.1%; in [5], 59.5%; in assay [6], 3.11%. For the same compound, the inhibition in assay [7] was 25.4%; in assay [8], 1.43%; in assay [9], 13.3%; in assay [10], 10.9%.

In the case of `O=C(Nc1n[nH]c2cc(-c3ccc(F)cc3)ccc12)C1CC1`, the inhibition was -2.92% in assay [1]; 1.55% in assay [2]; 7.03% in assay [3]; 0.57% in [4]; 5.89% in assay [5]; 3.22% in assay [6]. Further, the inhibition in [7] was 2.76%; in [8], -1.4%; in [9], -0.88%; in assay [10] it was 3.39%.

As to `Cc1ccc2c(-c3ccnc(Nc4ccccc4)n3)c(-c3ccc(F)cc3)nn2n1`, the inhibition in assay [1] was -3.51%; in [2] it was 6.22%; in assay [3], 49%; in assay [4], 3.36%; in [5] it was 42.7%; in assay [6], 15.2%. The inhibition was determined as 63.4% in assay [7], 2.84% in [8], 6.06% in assay [9] and 3.99% in assay [10].

In the case of `NS(=O)(=O)c1ccc(Nc2ncc(-c3ccccc3)o2)cc1`, the inhibition in assay [1] is -3.58%; in [2], 2.41%; in [3] it was 4.76%; in assay [4], 0.13%; in assay [5] it was 5.05%; in assay [6], 4.11%. Besides, the inhibition in assay [7] is 4.41%; in assay [8], 0%; in assay [9], 1.06%; in assay [10], 6.51%.

For `CCCN(CCS(C)(=O)=O)Cc1ccc(-c2ccc3ncnc(Nc4ccc(OCc5cccc(F)c5)c(Cl)c4)c3c2)o1`, the inhibition is -0.23% in assay [1]; 1.35% in [2]; 4% in assay [3]; 0.94% in assay [4]; 3.89% in assay [5]; 4.08% in assay [6]. In addition, the inhibition was 7.54% in assay [7], -0.01% in assay [8], 0.03% in assay [9] and 1.98% in assay [10].

Regarding `CC(C)(CO)CNC(=O)c1ccc2c(c1)/C(=N/Nc1ccc(S(N)(=O)=O)cc1)C(=O)N2`, the inhibition in assay [1] is 6.57%; in [2], -0.9%; in assay [3], 10.8%; in [4], -1.83%; in [5], 0.67%; in assay [6], -2.27%. In addition, the inhibition in assay [7] was -0.34%; in [8] it was 0.27%; in assay [9], -2.23%; in assay [10], 0.77%.

On to `NS(=O)(=O)c1ccc(N/N=C2\C(=O)Nc3ccc4ncccc4c32)cc1`, for which the inhibition in assay [1] was 36.8%; in assay [2], 8.45%; in assay [3] it was 60%; in assay [4], 6.88%; in assay [5] it was 25.3%; in assay [6], 5.86%. The inhibition was 31.9% in assay [7], 1.8% in assay [8], 13% in assay [9] and 1.66% in [10].

As for `CCN(CC)S(=O)(=O)c1ccc(OC)c(Nc2ncc(-c3ccccc3)o2)c1`, the inhibition in assay [1] was -0.53%; in assay [2], 3.51%; in assay [3], 31.4%; in assay [4], -2.19%; in [5], 7.38%; in assay [6], -0.82%. Also, the inhibition worked out at 3.3% in assay [7], 2.59% in assay [8], 3.38% in assay [9] and 1.59% in assay [10].

As to `CCn1c(-c2nonc2N)nc2cnc(Oc3cccc(NC(=O)c4ccc(N(C)C)cc4)c3)cc21`, the inhibition was -3.3% in assay [1]; 0.9% in assay [2]; 2.27% in assay [3]; 1.63% in assay [4]; 1.66% in [5]; -0.08% in assay [6]. In addition, the inhibition in [7] is -0.57%; in [8], -0.86%; in assay [9] it was -0.69%; in [10], 2.19%.

Take `COc1ccc(CNC(=O)c2ccc(-c3cc(-c4nnc(C)o4)ccc3C)cc2)cc1`: the inhibition in assay [1] is 2.74%; in assay [2] it was 2.54%; in assay [3], 0.87%; in [4], -0.31%; in assay [5], 0.63%; in assay [6], 0.56%. For the same compound, the inhibition was determined as 4.1% in assay [7], 0.04% in assay [8], 2.36% in assay [9] and 3.65% in assay [10].
